# Counter-ions that a name gives are not always drawn. ± gives the standard error. Hit rate of the full screen: of about 1,300 compounds, about 130 (10%) showed an effect of 50% or more. The list comes from a sample in which strong results are over-represented; it also holds similar structures and randomly drawn compounds.
# Tested on: Trichoderma virens ATCC 9645
# Assay: growth yield (OD600) with compound + IPBC relative to untreated control; higher = less growth inhibition
# Conditions: compound concentration: 100 uM, IPBC concentration: 200 ng/ml
# Outline: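 Plates were read for OD600 at 40 h and 72 h after Trichoderma virens ATCC 9645 spores (15,000 spores ml^−1 in potato dextrose broth) were grown at 30 °C with library compounds at 100 μM final, with or without a biocide at 200 ng ml^−1. Growth is stated relative to the control with neither agent, as the mean of duplicate screens.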
smiles,measurement,setting,value
Nc1nc(/C(=C/CC(=O)O)C(=O)N[C@@H]2C(=O)N3C(C(=O)O)=CCS[C@H]23)cs1 [Ceftibuten] + CCCCNC(=O)OCC#CI [3-iodo-2-propynyl butylcarbamate (IPBC)],growth yield,40 h,92.4 ± 4.8%
same,growth yield,72 h,94 ± 3.1%
CCCCOC(=O)c1ccc(N)cc1 [Butamben] + CCCCNC(=O)OCC#CI [3-iodo-2-propynyl butylcarbamate (IPBC)],growth yield,40 h,53.53 ± 0.16%
same,growth yield,72 h,70.7 ± 3.4%
CCN(CC)C(=O)N1CCN(C)CC1 [Diethylcarbamazine citrate] + CCCCNC(=O)OCC#CI [3-iodo-2-propynyl butylcarbamate (IPBC)],growth yield,40 h,83.4 ± 2.4%
same,growth yield,72 h,94.1 ± 1.4%
CCOC(=O)[C@H](CCc1ccccc1)N[C@@H](C)C(=O)N1[C@H](C(=O)O)C[C@@H]2CCC[C@@H]21 [Ramipril] + CCCCNC(=O)OCC#CI [3-iodo-2-propynyl butylcarbamate (IPBC)],growth yield,40 h,95 ± 3.2%
same,growth yield,72 h,96 ± 3.9%
COc1ccc(C(=O)NCc2ccc(OCCN(C)C)cc2)cc1OC [Itopride] + CCCCNC(=O)OCC#CI [3-iodo-2-propynyl butylcarbamate (IPBC)],growth yield,40 h,107 ± 1.1%
same,growth yield,72 h,102%
COc1ccc(C(Cl)=C(c2ccc(OC)cc2)c2ccc(OC)cc2)cc1 [Chlorotrianisene] + CCCCNC(=O)OCC#CI [3-iodo-2-propynyl butylcarbamate (IPBC)],growth yield,40 h,103 ± 17%
same,growth yield,72 h,101 ± 11%
CN(CCOc1ccc(CC2SC(=O)NC2=O)cc1)c1ccccn1 (configuration not stated) [Rosiglitazone Hydrochloride] + CCCCNC(=O)OCC#CI [3-iodo-2-propynyl butylcarbamate (IPBC)],growth yield,40 h,76.4 ± 7.5%
same,growth yield,72 h,82.6 ± 6.1%
C[C@]12CC[C@@H]3c4ccc(OC(=O)N(CCCl)CCCl)cc4CC[C@H]3[C@@H]1CC[C@@H]2O [Estramustine] + CCCCNC(=O)OCC#CI [3-iodo-2-propynyl butylcarbamate (IPBC)],growth yield,40 h,97.8 ± 4.5%
same,growth yield,72 h,98.1 ± 4.7%
Cc1cc(C2CCCCC2)n(O)c(=O)c1 [Ciclopirox ethanolamine] + CCCCNC(=O)OCC#CI [3-iodo-2-propynyl butylcarbamate (IPBC)],growth yield,40 h,3.49 ± 0.32%
same,growth yield,72 h,2.83 ± 0.32%
Cc1ccc(-c2cc(C(F)(F)F)nn2-c2ccc(S(N)(=O)=O)cc2)cc1 [Celecoxib] + CCCCNC(=O)OCC#CI [3-iodo-2-propynyl butylcarbamate (IPBC)],growth yield,40 h,57.8 ± 0.64%
same,growth yield,72 h,78.76 ± 0.73%
COc1cc(C(=O)NCc2ccc(OCCN(C)C)cc2)cc(OC)c1OC [Trimethobenzamide hydrochloride] + CCCCNC(=O)OCC#CI [3-iodo-2-propynyl butylcarbamate (IPBC)],growth yield,40 h,90.2 ± 1.3%
same,growth yield,72 h,91.3 ± 2.8%
"CCN(CC)CCOc1ccc(C(=C(Cl)c2ccccc2)c2ccccc2)cc1 [Clomiphene citrate (Z,E)] + CCCCNC(=O)OCC#CI [3-iodo-2-propynyl butylcarbamate (IPBC)]",growth yield,40 h,3.02 ± 0.16%
same,growth yield,72 h,2.94%
CN(C)CCOc1ccc(/C(=C(/CCCl)c2ccccc2)c2ccccc2)cc1 [Toremifene] + CCCCNC(=O)OCC#CI [3-iodo-2-propynyl butylcarbamate (IPBC)],growth yield,40 h,3.49 ± 0.95%
same,growth yield,72 h,3.15 ± 0.42%
CN(C)CCOC(=O)COc1ccc(Cl)cc1 [Meclofenoxate hydrochloride] + CCCCNC(=O)OCC#CI [3-iodo-2-propynyl butylcarbamate (IPBC)],growth yield,40 h,93.2 ± 3.3%
same,growth yield,72 h,96.7 ± 2.1%
CCN(CC)CCOC(=O)C(c1ccccc1)c1ccccc1 [Adiphenine hydrochloride] + CCCCNC(=O)OCC#CI [3-iodo-2-propynyl butylcarbamate (IPBC)],growth yield,40 h,87.2 ± 1.4%
same,growth yield,72 h,92.8 ± 1.4%
CN1CCN(C2=Nc3ccccc3Oc3ccc(Cl)cc32)CC1 [Loxapine succinate] + CCCCNC(=O)OCC#CI [3-iodo-2-propynyl butylcarbamate (IPBC)],growth yield,40 h,71.8 ± 2.2%
same,growth yield,72 h,91.87 ± 0.84%
CC/C(=C(\c1ccccc1)c1ccc(OCCN(C)C)cc1)c1ccccc1 [Tamoxifen citrate] + CCCCNC(=O)OCC#CI [3-iodo-2-propynyl butylcarbamate (IPBC)],growth yield,40 h,3.34 ± 0.48%
same,growth yield,72 h,3.36 ± 0.63%
N=C(N)NC(=N)NCCc1ccccc1 [Phenformin hydrochloride] + CCCCNC(=O)OCC#CI [3-iodo-2-propynyl butylcarbamate (IPBC)],growth yield,40 h,86.25 ± 0.48%
same,growth yield,72 h,92 ± 2.4%
CCN(CC)C(=S)SSC(=S)N(CC)CC [Disulfiram] + CCCCNC(=O)OCC#CI [3-iodo-2-propynyl butylcarbamate (IPBC)],growth yield,40 h,33.7 ± 3.8%
same,growth yield,72 h,92.4 ± 1.6%
CC(C)NNC(=O)c1ccncc1 [Iproniazide phosphate] + CCCCNC(=O)OCC#CI [3-iodo-2-propynyl butylcarbamate (IPBC)],growth yield,40 h,89.3 ± 0.95%
same,growth yield,72 h,99 ± 0.84%
CCCOc1ccccc1-c1nc2[nH]nnc2c(=O)[nH]1 [Zaprinast] + CCCCNC(=O)OCC#CI [3-iodo-2-propynyl butylcarbamate (IPBC)],growth yield,40 h,87.2 ± 0.79%
same,growth yield,72 h,98.7 ± 1.1%
CC(C)NC(=N)NC(=N)Nc1ccc(Cl)cc1 [Proguanil hydrochloride] + CCCCNC(=O)OCC#CI [3-iodo-2-propynyl butylcarbamate (IPBC)],growth yield,40 h,92.8 ± 2.2%
same,growth yield,72 h,104 ± 1.8%
CCCNC(=O)NS(=O)(=O)c1ccc(Cl)cc1 [Chlorpropamide] + CCCCNC(=O)OCC#CI [3-iodo-2-propynyl butylcarbamate (IPBC)],growth yield,40 h,93.7 ± 4.1%
same,growth yield,72 h,102 ± 2.2%
CCCCOC(=O)c1ccc(O)cc1 [Butylparaben] + CCCCNC(=O)OCC#CI [3-iodo-2-propynyl butylcarbamate (IPBC)],growth yield,40 h,27.5 ± 1.8%
same,growth yield,72 h,46.9 ± 3.2%
CC1(C)O[C@@H]2C[C@H]3[C@@H]4CCC5=CC(=O)C=C[C@]5(C)[C@H]4[C@@H](O)C[C@]3(C)[C@]2(C(=O)CO)O1 [Desonide] + CCCCNC(=O)OCC#CI [3-iodo-2-propynyl butylcarbamate (IPBC)],growth yield,40 h,107 ± 5.9%
same,growth yield,72 h,103 ± 3.9%
N=C(NCCCCCCNC(=N)NC(=N)Nc1ccc(Cl)cc1)NC(=N)Nc1ccc(Cl)cc1 [Chlorhexidine] + CCCCNC(=O)OCC#CI [3-iodo-2-propynyl butylcarbamate (IPBC)],growth yield,40 h,4.61 ± 0.16%
same,growth yield,72 h,3.67 ± 0.32%
C=CCC1(CC(C)C)C(=O)NC(=O)NC1=O [Butalbital] + CCCCNC(=O)OCC#CI [3-iodo-2-propynyl butylcarbamate (IPBC)],growth yield,40 h,85.6 ± 1.4%
same,growth yield,72 h,93.2 ± 0.94%
CCN(CC)CCNC(=O)c1cc(Br)c(N)cc1OC [Bromopride] + CCCCNC(=O)OCC#CI [3-iodo-2-propynyl butylcarbamate (IPBC)],growth yield,40 h,92.6 ± 14%
same,growth yield,72 h,93.8 ± 7.5%
CN(C)CCOC(c1ccccc1)c1ccccc1 [Diphenhydramine hydrochloride] + CCCCNC(=O)OCC#CI [3-iodo-2-propynyl butylcarbamate (IPBC)],growth yield,40 h,87.2 ± 2.1%
same,growth yield,72 h,94 ± 2.1%
CC(C)C[C@H](CN)CC(=O)O [Pregabalin] + CCCCNC(=O)OCC#CI [3-iodo-2-propynyl butylcarbamate (IPBC)],growth yield,40 h,85.3 ± 0.79%
same,growth yield,72 h,89.14 ± 0.21%
CN(C)c1cc(NC(=O)CNC(C)(C)C)c(O)c2c1C[C@H]1C[C@H]3[C@H](N(C)C)C(O)=C(C(N)=O)C(=O)[C@@]3(O)C(O)=C1C2=O [Tigecycline] + CCCCNC(=O)OCC#CI [3-iodo-2-propynyl butylcarbamate (IPBC)],growth yield,40 h,80.7 ± 3.5%
same,growth yield,72 h,79 ± 2%
C#C[C@]1(O)CC[C@H]2[C@@H]3[C@H](C)CC4=C(CCC(=O)C4)[C@H]3CC[C@@]21C [Tibolone] + CCCCNC(=O)OCC#CI [3-iodo-2-propynyl butylcarbamate (IPBC)],growth yield,40 h,80.1 ± 2.9%
same,growth yield,72 h,90.09 ± 0.1%
CCC1(C)CC(=O)NC1=O (configuration not stated) [Ethosuximide] + CCCCNC(=O)OCC#CI [3-iodo-2-propynyl butylcarbamate (IPBC)],growth yield,40 h,94.8 ± 2.1%
same,growth yield,72 h,97.85 ± 0.94%
Oc1ccc(OCc2ccccc2)cc1 [Monobenzone] + CCCCNC(=O)OCC#CI [3-iodo-2-propynyl butylcarbamate (IPBC)],growth yield,40 h,50.7 ± 6.5%
same,growth yield,72 h,63 ± 4.3%
CCCOc1cc(N)ccc1C(=O)OCCN(CC)CC [Propoxycaine hydrochloride] + CCCCNC(=O)OCC#CI [3-iodo-2-propynyl butylcarbamate (IPBC)],growth yield,40 h,86.7%
same,growth yield,72 h,88.73 ± 0.42%
N[C@@H]1CCCCN(c2c(F)cc3c(=O)c(C(=O)O)cn(C4CC4)c3c2Cl)C1 [Besifloxacin hydrochloride] + CCCCNC(=O)OCC#CI [3-iodo-2-propynyl butylcarbamate (IPBC)],growth yield,40 h,88.5 ± 2.7%
same,growth yield,72 h,88.1 ± 2.7%
CCCCN(CCCC)CCCOC(=O)c1ccc(N)cc1 [Butacaine] + CCCCNC(=O)OCC#CI [3-iodo-2-propynyl butylcarbamate (IPBC)],growth yield,40 h,106 ± 9.2%
same,growth yield,72 h,105 ± 8.7%
NNc1nncc2ccccc12 [Hydralazine hydrochloride] + CCCCNC(=O)OCC#CI [3-iodo-2-propynyl butylcarbamate (IPBC)],growth yield,40 h,120 ± 6.8%
same,growth yield,72 h,125 ± 11%
COc1ccc([C@@H]2Sc3ccccc3N(CCN(C)C)C(=O)[C@@H]2OC(C)=O)cc1 [Diltiazem hydrochloride] + CCCCNC(=O)OCC#CI [3-iodo-2-propynyl butylcarbamate (IPBC)],growth yield,40 h,80.85 ± 0.48%
same,growth yield,72 h,88.4 ± 2.2%
CC(=O)N(CC(C)C(=O)O)c1c(I)cc(I)c(N)c1I (configuration not stated) [Iocetamic acid] + CCCCNC(=O)OCC#CI [3-iodo-2-propynyl butylcarbamate (IPBC)],growth yield,40 h,107 ± 18%
same,growth yield,72 h,102 ± 11%
C[C@@H]1CC[C@H]2[C@@H](C)C(=O)O[C@@H]3O[C@@]4(C)CC[C@@H]1[C@]32OO4 [Artemisinin] + CCCCNC(=O)OCC#CI [3-iodo-2-propynyl butylcarbamate (IPBC)],growth yield,40 h,32.4 ± 1.3%
same,growth yield,72 h,76.3 ± 1.1%
